# Bioassay records from PubChem BioAssay.
# The list is not random: actives were taken first. Their share in the collection is about 10%.
# NIH3T3 tox: NIH 3T3 cell cytotoxicity | NIH 3T3 viability, CellTiter-Glo ATP luminescence, 48-72 h | AID 1345082 | hit rate 4.3% among 94,000 | Potency, µM (top dose mostly 96.7 µM), inactives show at the top dose activity change, negative = cytotoxicity, actives largely listed as inhibitors; note: nearly all actives have a fitted effect of over 55% in size
#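 Cytotoxicity was measured by CellTiter-Glo ATP luminescence after 48 or 72 h compound exposure at 37 °C. Mouse NIH 3T3 fibroblasts were seeded at 400 cells/well and dosed by 23 nL pin transfer.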
# HEK293 tox: kills HEK 293 cells; Potency, µM (doses to about 115 µM), without a hit: at the highest dose activity change, negative = cytotoxicity, hits mostly inhibitors; hit rate 6.6% among 94,000; HEK 293 viability, ATP luminescence (CellTiter-Glo), 48-72 h; note: nearly all actives have a fitted effect of over 60% in size
#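 HEK 293 cells at 250 cells/well were exposed to compounds by pintool transfer for 48 or 72 hr at 37 degree Celsius, 5% CO2. Viability was read as ATP-coupled luminescence with CellTiter-Glo after 10 min at room temperature.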
# GPT2 inh: GPT2 alanine aminotransferase inhibition; AID 1671188; Potency, µM (highest dose often 57.7 µM), without a hit: at the top dose activity change, negative = inhibition, hits mostly inhibitors; hit rate 0.25% among 100,000; Recombinant GPT2, coupled pyruvate oxidase/HRP Amplex Red fluorescence; note: nearly all actives have a fitted effect of over 60% in size
#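 Fluorescence of coupled pyruvate oxidase/HRP/Amplex Red system (50uM Amplex, 30 min, dark) reports pyruvate formed by GPT2. Enzyme reaction: 10ng/uL GPT2, 2mM L-alanine, 250uM a-KG, 30 min room temperature, pH 7.5; 50uM AOA control.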
# hNpr1 antagonist: blocks ANP-stimulated signaling of human Npr1 receptor; P16066; HEK293 hNpr1 GloSensor cGMP, ANP-stimulated luminescence; hit rate 1.6% among 76,000; Potency, µM (top dose mostly 46.3 µM), for inactives: at the highest dose activity change, negative = inhibition, actives largely listed as inhibitors; calls by dose curve; note: nearly all actives have a fitted effect of over 60% in size
#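 Compound pre-incubated 30 min at room temperature on GloSensor-loaded HEK293 cells stably carrying hNpr1 and the pGS-40F cGMP biosensor. Stimulation uses hNppA at 0.1 nM final; luminescence is taken at baseline and 20 min post-agonist.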
# FLuc inh: Photinus pyralis luciferase inhibition. purified P. pyralis luciferase, luminescence, biochemical. Potency, µM (doses to about 115 µM), usual class: inhibitors. hit rate 2.5% among 76,000. AID 1347043; note: nearly all actives have a fitted effect of over 65% in size
#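 Purified P. pyralis luciferase (10nM final) in 50mM Tris acetate pH 7.5, 10mM Mg acetate, 0.01% Tween-20, 0.05% BSA with 10uM D-luciferin and 10uM ATP. Compounds titrated qHTS. Luminescence imaged on CCD.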
# Active calls of the source: *; i = inactive; ? = inconclusive; . = no result given; ! = not active in a repeat; [ ] = dose if it differs, or a comment. Unless noted, calls come from the whole dose curve; as a rule, active = well fitted curve in the direction sought with a large enough effect; inconclusive = small, poorly fitted or top-dose-only effect, or another doubt; inactive = no such curve, though single readings can be large; an effect the other way counts as inactive or inconclusive. % is set by controls: 0 for no effect and ±100 for the full control effect; potency is the fitted concentration of half-maximal effect.
SMILES,NIH3T3 tox,HEK293 tox,GPT2 inh,hNpr1 antagonist,FLuc inh
CC(=O)N1CCN(C(=O)c2cc(-c3cccnc3)nc3c2cnn3C)CC1,-12%,-1%,-3%,.,.
CCCc1cc(C(=O)N2CCCC(Cc3ccccc3F)(C(=O)OCC)C2)n(C)n1 (centres undefined),?,18µM*,?,-23%,i
COc1cccc(-c2cccc(C(=O)N3CCN(C(=O)c4ccc(F)cc4)CC3)c2)c1,?,28µM*,4%,.,.
Cc1nn(-c2ccccc2)c2c1C(C1CC1)N(C1CN(C(=O)Cc3cccc(Cl)c3)C1)C2=O (centres undefined),?,25µM*,.,.,.
CC(=O)c1ccc(NC(=O)N[C@H]2CO[C@H]3[C@@H]2OC[C@@H]3Nc2nccc(-c3cccs3)n2)cc1,-1%,4%,-3%,1%,i
Cn1cncc1CNC(=O)c1nc(-c2cccc(N3CCOCC3)c2)cc2c1ccn2C,50µM*,?,-4%[88.5 µM],-13%[70.6 µM],i
CC(=O)NCCNC(=O)C[C@@H]1CCNC[C@@H]1Cc1cc(-c2ccccc2)on1,i,i,i,-1%[70.6 µM],i
Cc1ccc(-c2cccc(CN3CCCC(NC(=O)NC4CCCC4)C3)c2)cc1Cl (centres undefined),-18%,5%,-3%,.,.
COc1ccc(Nc2ccnc(N3CCC(NC(=O)c4ccccc4)CC3)n2)cc1,?,35µM*,i,.,.
C[C@]12CC[C@@H]3c4ccc(O)cc4CC[C@H]3[C@H]1C[C@@H](O)[C@H]2O,.,.,i,.,.
CC(=O)Nc1cccc(-c2ccc3c(n2)CN(Cc2nc4ccccc4s2)C(=O)CO3)c1,?,?,-10%,-7%,?
O=C(NC1CCCC1)NC1CCN(Cc2cccc(-c3cccs3)c2)CC1,-34%,?,i,.,.
CN1CCN(C(=O)c2cc(COc3ccc(F)cc3F)on2)CC1c1ccccc1 (centres undefined),?,20µM*,-11%,-21%,i
COc1ccc(CC(=O)N2C[C@@H]3C[C@H](C2)c2c(-c4ccc(NC(C)=O)cc4)ccc(=O)n2C3)cc1,5%,2%,5%,4%,i
COc1ccc(F)cc1-c1ccc(CN2CCC(NC(=O)Nc3ccc(C)c(F)c3)C2)cc1 (centres undefined),16µM*,25µM*,.,.,.
COc1ccc(CC(=O)NC2CCN(C(=O)c3ccc(-c4cccc(OC)c4)cc3)CC2)cc1,35µM*,45µM*,i,.,.
O=C1NC(=NC2CCCCC2)C2(CCCN(Cc3cccnc3)C2)N1c1cc(F)cc(F)c1 (centres undefined),11µM*,-10%,0%,.,.
Cc1noc(C)c1-c1cn(C)c(=O)n2cc(COc3ccc(Cl)cc3)nc12,?,?,3%[88.5 µM],-10%[70.6 µM],i
COc1ccc(-n2nc(C3CCN(Cc4cccn4C)CC3)[nH]c2=O)cc1,?,40µM*,i,-4%,i
COCCNC(=O)c1cc(-c2ccc(F)cc2)nc2c1cnn2C,?,?,i,.,.
CC(=O)N1CCC(N2C[C@H](O)C[C@H]2c2nc(-c3ccc(C(F)(F)F)cc3)no2)CC1,?,71µM*,i,-10%[70.6 µM],?
O=C(c1cc(-c2cccc(C(F)(F)F)c2)c2cccn2n1)N1CCCC1,?,45µM*,i,.,.
O=C(c1cc(Cl)ccc1F)N1CCCC2(C1)NC(=O)N(Cc1ccccc1)C2=O (centres undefined),-37%,-29%,i,-2%,i
O=C1N(CC2CCOCC2)CCOC12CCN([S+](=O)([O-])c1cccs1)CC2,?,-19%[172 µM],-5%[88.5 µM],-2%[70.6 µM],i
CC(=O)N1CCCC2(C1)CN(C)c1ccc(C(=O)NCC3CC3)cc12 (centres undefined),?,i,i,1%[70.6 µM],i
S=C(NC1CCCCC1)N[C@H]1CO[C@H]2[C@@H]1OC[C@@H]2n1cc(-c2ccccn2)nn1,?,89µM*,-26%[88.5 µM],?,i
Cc1noc(C)c1-c1cc2cc(C(C)C)oc2c(NC2CCOCC2)n1,?,100µM*,-1%[88.5 µM],1%[70.6 µM],i
